# BJeLR viab HTS – BJeLR cell viability loss, primary screen, luminescence, CellTiterGlo ATP | viability loss activity score, % (concentration not given with the values) | BJeLR fibroblasts viability, 48 h; HRASV12, hTERT and SV40 LT/ST transformed | 0.64% of 30,000 active; in the data active means viability loss activity score above about 50%; inconclusive means no clear call, values can overlap the other calls; inactive means below about 35%;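 further: higher score means fewer live cells and less ATP luminescence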
# Hedgehog inh – Hedgehog pathway signaling inhibitors, primary screen, luminescence, Shh-LIGHT2 cells, Gli-luciferase. 2.1% of 22,000 active. inhibition, % (test concentration not listed). Shh-LIGHT2 Gli-luciferase reporter, 30 h;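 active means mean inhibition across valid replicates above about 65%, limit read from the data; inconclusive means mean under the limit, yet half or more replicates past it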;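 further: pathway switched on by Shh-conditioned medium diluted 1 in 25 in low serum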
# The depositor's hits bear a star; ? = inconclusive; / = no result shown. This excerpt belongs to a sample that is enriched for hits.
SMILES,BJeLR viab HTS,Hedgehog inh
COc1ccc(NC(=O)N(C)C[C@@H]2Oc3ccc(NS(=O)(=O)c4cn(C)cn4)cc3CC(=O)N([C@H](C)CO)C[C@H]2C)cc1,/,71.5*
CCc1ccc(NC(=O)C2CCN(C(=O)c3ccccc3C)CC2)cc1,-2.9,/
C[C@@H]1O[C@@H](O[C@H]2[C@H](O[C@H]3[C@H](O)[C@@H](C(=O)O)O[C@@H](O[C@H]4CC[C@@]5(C)C(CC[C@]6(C)C5CC[C@]57OC[C@@]8(CCC(C)(C)CC85)[C@H](O)C[C@]76C)C4(C)C)[C@@H]3O[C@@H]3O[C@H](CO)[C@@H](O[C@@H]4OC[C@@H](O)[C@H](O)[C@H]4O)[C@H](O)[C@H]3O)O[C@H](CO)[C@H](O)[C@@H]2O)[C@H](O)[C@H](O)[C@H]1O (some centres not stated),5.9,42.3
O=C(NCCc1nc2ccccc2[nH]1)C1COc2ccccc2O1 (configuration not stated),-5.9,/
CC(=O)OC1C(C)OC(OC2C(CO)OC(OC(=O)[C@]34CCC(C)(C)CC3C3=CCC5[C@@]6(C)CC[C@H](OC7OC(CO)C(OC8OC(CO)C(OC9OCC(O)C(O)C9O)C(O)C8O)C(O)C7O)[C@@](C)(CO)C6CC[C@@]5(C)[C@]3(C)CC4)C(OC3OC(C)C(O)C(O)C3O)C2O)C(O)C1O (some centres not stated),/,3.5
COc1ccc(NC(=O)N(C)C[C@@H]2Oc3c(NC(=O)c4cc(C)nn4C)cccc3C(=O)N([C@@H](C)CO)C[C@H]2C)cc1,1.6,-12.9
Clc1ccc(Sc2cn[nH]c2-c2ccc3c(c2)OCCO3)cc1,-4.4,78.7*
C[C@@H]1OC(OC[C@H]2O[C@@H](Oc3cc(O)c4c(=O)cc(-c5ccc(O)c(O)c5)oc4c3)[C@H](O)[C@@H](O)[C@@H]2O)[C@H](O)[C@H](O)[C@H]1O (some centres not stated),1.3,-25.2
C[C@H]1CN([C@@H](C)CO)C(=O)c2cc(NC(=O)Nc3ccc(C(F)(F)F)cc3)ccc2O[C@@H]1CN(C)Cc1ccccc1,0.0,/
C[C@H](CO)N1C[C@H](C)[C@H](CN(C)C(=O)Nc2ccccc2)Oc2c(NC(=O)c3ccc(-c4nccs4)cc3)cccc2C1=O,1.3,-13.6
COc1ccc(CN(C)C[C@@H]2OCCCC[C@@H](C)Oc3ccc(NS(=O)(=O)c4ccc(Cl)cc4)cc3C(=O)N([C@H](C)CO)C[C@@H]2C)cc1,/,-21.0
Oc1ccccc1C1=Nc2ccccc2N=C(c2ccc(Cl)cc2)C1,3.5,/
C=CCNc1ncnc2c1sc1nc(CCCC)c3c(c12)CCCC3,3.3,/
C/C=C(\C)C(=O)OC1C(OC(=O)/C=C(/C)CC(=O)O)C2(CO)C(O)CC3(C)C(=CCC4C5(C)CCC(OC6OC(C(=O)O)C(O)C(OC7OC(C)C(O)C(OC8OC(CO)C(O)C(O)C8O)C7O)C6O)C(C)(C)C5CCC43C)C2CC1(C)C (configuration not stated),66.8*,96.9*
C[C@@H]1CN([C@@H](C)CO)C(=O)c2cccc(NC(=O)Nc3cccc4ccccc34)c2O[C@H]1CN(C)S(=O)(=O)c1ccc(F)cc1,/,-41.4
CC1(C)CC[C@]2(C(=O)O)CC[C@]3(C)C(=CCC4[C@@]5(C)CC[C@H](O[C@@H]6O[C@H](C(=O)O)[C@@H](O[C@@H]7OC[C@@H](O)[C@H](O)[C@H]7O)[C@H](O)[C@H]6O)C(C)(C)C5CC[C@]43C)C2C1O (some centres not stated),-7.4,-18.4
O=C(COc1ccccc1)Nc1ccc(I)cc1,-4.1,/
CCC(C)c1ccc(NC(=O)c2ccc(N(CC)CC)cc2)cc1 (configuration not stated),7.8,-18.4
O=C1C(Cc2ccc(-c3nn[nH]n3)cc2)=C(c2ccccc2)S(=O)(=O)c2ccccc21,0.7,106.7*
CC1(C)CC[C@@]2(C(=O)O[C@@H]3O[C@H](CO)[C@@H](O)[C@H](O)[C@H]3O)C(C1)C1=CCC3[C@@]4(C)CC[C@@H](O[C@@H]5O[C@H](CO)[C@@H](O)[C@H](O)[C@H]5O[C@@H]5O[C@H](CO)[C@@H](O)[C@H](O)[C@H]5O)C(C)(C)C4CC[C@@]3(C)[C@]1(C)C[C@H]2O (some centres not stated),-4.1,-38.8
COc1ccc(NC(=O)Nc2ccc3c(c2)C(=O)N([C@@H](C)CO)C[C@H](C)[C@@H](CN(C)Cc2ccc(Oc4ccccc4)cc2)O3)cc1,0.0,3.3
C[C@@H]1CN([C@H](C)CO)C(=O)c2cccc(NC(=O)c3ccc(-c4nccs4)cc3)c2O[C@H]1CN(C)S(=O)(=O)c1ccc(Cl)cc1,-6.6,75.5*
O/N=C(\Cn1cncn1)c1ccc(Cl)cc1Cl,-2.2,-5.9
Cc1cc(NC(=O)COc2ccccc2)no1,-0.6,/
C[C@H]1CC2C([C@@H](O)C[C@@]3(C)C2CC[C@]3(O)C(=O)CO)[C@@]2(C)C=CC(=O)C=C12 (some centres not stated),-6.5,31.7
SMILES,BJeLR viab HTS,Hedgehog inh
C/C=C(/C)C(=O)O[C@@H](C)[C@@](C)(O)C(=O)O[C@H](C)[C@@H](OC(=O)/C(C)=C\C)c1cc(OC)c2c(c1)OCO2,2.3,89.3*
COc1ccc(S(=O)(=O)Nc2ccc3c(c2)C(=O)N([C@H](C)CO)C[C@H](C)[C@H](CN(C)Cc2ccc(C(=O)O)cc2)OCCCC[C@@H](C)O3)cc1,/,29.5
C[C@@H]1CN([C@@H](C)CO)C(=O)Cc2cc(NS(C)(=O)=O)ccc2O[C@@H]1CN(C)CC1CCCCC1,/,-19.4
C[C@H]1CN([C@@H](C)CO)C(=O)c2cccc(NC(=O)C3CC3)c2O[C@H]1CN(C)S(=O)(=O)c1ccc(F)cc1,12.0,2.2
C[C@@H]1CN([C@H](C)CO)C(=O)c2cc(NS(=O)(=O)c3ccccc3)ccc2O[C@@H]1CN(C)Cc1ccc(Oc2ccccc2)cc1,-0.2,88.1*
O=S(=O)(Nc1nc2ccccc2nc1Nc1ccccc1F)c1ccc(Cl)cc1,11.1,98.1*
C[C@@H]1CN([C@@H](C)CO)C(=O)c2cc(NC(=O)c3ccncc3)ccc2O[C@@H]1CN(C)Cc1ccc(Oc2ccccc2)cc1,-2.5,84.3*
CC(C)(CCO[C@@H]1O[C@H](CO[C@@H]2OC[C@@H](O)[C@H](O)[C@H]2O)[C@@H](O)[C@H](O)[C@H]1O)C[C@@H]1C(C(=O)O)=CC[C@]2(C(=O)O)C1=CCC1[C@@]3(C)CC[C@H](O[C@@H]4O[C@H](CO[C@@H]5O[C@H](CO)[C@@H](O)[C@H](O)[C@H]5O)[C@@H](O)[C@H](O)[C@H]4O)C(C)(C)C3CC[C@]12C (some centres not stated),/,106.4*
N#Cc1ccc(CSc2nc(-c3cccs3)c3c(c2C(=O)O)CCCC3)cc1,-2.2,?
Cc1noc(C)c1S(=O)(=O)Nc1ccc2c(c1)CC(=O)N([C@H](C)CO)C[C@@H](C)[C@@H](CN(C)C(=O)Nc1ccc(C(F)(F)F)cc1)O2,/,-5.7
Clc1ccc(CO/N=C(\Cn2ccnc2)c2ccc(Cl)cc2Cl)c(Cl)c1,-9.8,104.4*
CC(C)NC(=O)Nc1ccc2c(c1)C(=O)N([C@@H](C)CO)C[C@@H](C)[C@H](CN(C)S(=O)(=O)c1cccs1)O2,-0.4,/
COc1ccc(NC(=O)N(C)C[C@@H]2Oc3ccc(NS(=O)(=O)c4ccc(Cl)cc4)cc3CC(=O)N([C@@H](C)CO)C[C@@H]2C)cc1,/,-13.1
C[C@@H]1CN([C@H](C)CO)C(=O)Cc2cc(NS(C)(=O)=O)ccc2O[C@H]1CN(C)CC1CC1,/,75.0*
CC1(C)CC[C@]2(C(=O)O[C@@H]3O[C@H](CO)[C@@H](O)[C@H](O)[C@H]3O)CC[C@]3(C)C(=CCC4[C@@]5(C)CC[C@H](O[C@@H]6O[C@H](CO)[C@@H](O)[C@H](O[C@@H]7O[C@H](CO)[C@@H](O)[C@H](O)[C@H]7O)[C@H]6O[C@@H]6O[C@H](CO)[C@H](O)[C@H](O)[C@H]6O)C(C)(C)C5CC[C@]43C)[C@@H]2C1 (some centres not stated),/,-3.6
CC1=C2CCC(C(=O)O)=CC2C(C(C)C)CC1 (configuration not stated),-2.5,-24.2
C[C@@H]1CN([C@H](C)CO)C(=O)c2cc(N(C)C)ccc2O[C@@H]1CN(C)Cc1ccc(C(=O)Nc2ccccc2N)cc1,54.1*,/
Cc1ccc(S(=O)(=O)N(C)C[C@@H]2Oc3c(NC(=O)c4ccc(-c5nccs5)cc4)cccc3C(=O)N([C@H](C)CO)C[C@@H]2C)cc1,-4.4,-7.3
CC(=O)OC1/C=C(/C(=O)O)CC/C=C(/C)C(=O)/C=C\C1(C)C (configuration not stated),-5.8,64.7*
COc1ccccc1NC(=O)CSc1ncnc2c1nnn2Cc1ccccc1,7.0,/
COc1ccc(NC(=O)Nc2ccc3c(c2)C(=O)N([C@H](C)CO)C[C@@H](C)[C@@H](CN(C)Cc2ccc(Oc4ccccc4)cc2)O3)cc1,0.6,95.6*
COc1ccc(S(=O)(=O)N(C)C[C@@H]2Oc3ccc(NC(=O)c4ccncc4)cc3CC(=O)N([C@@H](C)CO)C[C@@H]2C)cc1,/,-13.7
CC(C)c1ccc(C2C(C#N)=C(N)C(C#N)(C#N)C3=CCN(C)CC32)cc1 (configuration not stated),4.1,74.1*
COc1ccc(NC(=O)N(C)C[C@H]2Oc3ccc(NS(=O)(=O)c4cn(C)cn4)cc3CC(=O)N([C@H](C)CO)C[C@H]2C)cc1,/,23.3
CCOC(=O)c1[nH]ncc1Sc1ccc(Cl)cc1,5.9,/
COc1ccc(CN(C)C[C@H]2OCCCC[C@@H](C)Oc3ccc(NS(=O)(=O)c4ccc(C)cc4)cc3C(=O)N([C@H](C)CO)C[C@@H]2C)cc1,/,65.0*
C[C@H](CO)N1C[C@H](C)[C@H](CN(C)Cc2ccc(Oc3ccccc3)cc2)Oc2ccc(NC(=O)c3ccncc3)cc2C1=O,-5.1,-4.2
CC1CCC/C=C/C(=O)c2c(O)cc(O)cc2CC(=O)O1 (configuration not stated),4.3,7.3
